Here are results for one sequence from paper PMC7862700, “An all-to-all approach to the identification of sequence-specific readers for epigenetic DNA modifications on cytosine”.

Common to all, as to test: DAPPL (digital affinity profiling via proximity ligation, sequencing); 10 mM Tris-HCl pH 7.5, 50 mM NaCl, 1 mM DTT, 4% glycerol, room temperature, 30 min; GST-TFs on glutathione beads, 16-mer random dsDNA library, 0.1% formaldehyde crosslink after washing; high values mean tight binding
In experiment [1] the target is T1, FLI1 (Homo sapiens, UniProt Q01543 1-452).
T1 sequence: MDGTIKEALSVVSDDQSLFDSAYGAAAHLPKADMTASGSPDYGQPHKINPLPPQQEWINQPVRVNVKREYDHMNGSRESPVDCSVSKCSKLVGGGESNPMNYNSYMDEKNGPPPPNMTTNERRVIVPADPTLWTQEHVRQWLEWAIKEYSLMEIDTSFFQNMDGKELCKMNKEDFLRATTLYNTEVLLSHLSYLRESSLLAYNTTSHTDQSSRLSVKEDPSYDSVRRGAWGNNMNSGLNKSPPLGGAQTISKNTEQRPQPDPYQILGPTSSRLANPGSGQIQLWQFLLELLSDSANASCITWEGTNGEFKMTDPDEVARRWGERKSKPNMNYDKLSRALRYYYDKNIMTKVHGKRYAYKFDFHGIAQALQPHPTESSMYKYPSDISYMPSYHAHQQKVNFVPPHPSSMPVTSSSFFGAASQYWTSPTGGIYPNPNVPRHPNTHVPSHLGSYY
As to conditions: protein: recombinant; tags: N-terminal GST; dsDNA, one strand shown. In short, it runs like this:
(§1)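 Sequencing on an Illumina NextSeq500 followed washing, crosslinking with 0.1% formaldehyde, proximity ligation (BsaI/T4 ligase, 1 h, 37 °C) and PCR amplification of pools that had been incubated for 30 min at room temperature with 200 nmole of a random double-stranded 16-mer DNA library in Tris/NaCl/DTT/glycerol buffer. Each pool held DNA-barcoded human transcription factors, expressed in yeast as GST fusions and captured on glutathione beads, plus a tag-only sample. Binding signal is a hexamer's read frequency for a factor divided by its frequency in the tag-only sample.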

In experiment [2] the target is T2, ELK1 (Homo sapiens, UniProt P19419 1-428).
T2 sequence: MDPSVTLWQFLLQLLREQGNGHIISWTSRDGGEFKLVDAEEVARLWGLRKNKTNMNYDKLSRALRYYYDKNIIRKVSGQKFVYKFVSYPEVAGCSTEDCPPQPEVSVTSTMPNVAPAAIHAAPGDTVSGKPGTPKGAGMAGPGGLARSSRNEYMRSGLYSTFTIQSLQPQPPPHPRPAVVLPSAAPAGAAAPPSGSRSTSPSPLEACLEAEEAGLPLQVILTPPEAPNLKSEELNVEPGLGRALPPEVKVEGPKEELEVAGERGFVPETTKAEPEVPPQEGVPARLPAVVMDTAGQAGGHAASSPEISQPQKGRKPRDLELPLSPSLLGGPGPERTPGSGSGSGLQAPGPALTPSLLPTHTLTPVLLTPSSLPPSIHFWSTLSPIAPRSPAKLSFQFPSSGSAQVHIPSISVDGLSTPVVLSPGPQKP
The conditions noted are these: protein: recombinant; tags: N-terminal GST; dsDNA, one strand shown. The method, boiled down: as §1

Experiment [3] addresses T3, GABPA (Homo sapiens, UniProt Q06546 1-454).
T3 sequence: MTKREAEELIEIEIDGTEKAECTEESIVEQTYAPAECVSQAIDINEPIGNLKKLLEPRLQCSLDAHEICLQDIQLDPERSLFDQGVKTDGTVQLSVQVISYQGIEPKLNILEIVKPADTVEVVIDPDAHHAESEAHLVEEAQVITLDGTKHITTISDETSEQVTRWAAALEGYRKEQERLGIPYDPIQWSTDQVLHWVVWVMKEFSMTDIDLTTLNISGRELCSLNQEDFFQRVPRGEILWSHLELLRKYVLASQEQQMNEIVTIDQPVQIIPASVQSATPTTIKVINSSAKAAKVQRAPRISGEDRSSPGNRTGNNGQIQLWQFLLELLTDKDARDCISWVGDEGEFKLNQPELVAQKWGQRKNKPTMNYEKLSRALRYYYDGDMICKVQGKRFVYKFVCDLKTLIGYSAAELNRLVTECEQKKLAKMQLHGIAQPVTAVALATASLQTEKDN
As to conditions: protein: recombinant; tags: N-terminal GST; dsDNA, one strand shown. The method, boiled down: as §1

The target in experiment [4] is T4, ERG (Homo sapiens, UniProt P11308 1-479).
T4 sequence: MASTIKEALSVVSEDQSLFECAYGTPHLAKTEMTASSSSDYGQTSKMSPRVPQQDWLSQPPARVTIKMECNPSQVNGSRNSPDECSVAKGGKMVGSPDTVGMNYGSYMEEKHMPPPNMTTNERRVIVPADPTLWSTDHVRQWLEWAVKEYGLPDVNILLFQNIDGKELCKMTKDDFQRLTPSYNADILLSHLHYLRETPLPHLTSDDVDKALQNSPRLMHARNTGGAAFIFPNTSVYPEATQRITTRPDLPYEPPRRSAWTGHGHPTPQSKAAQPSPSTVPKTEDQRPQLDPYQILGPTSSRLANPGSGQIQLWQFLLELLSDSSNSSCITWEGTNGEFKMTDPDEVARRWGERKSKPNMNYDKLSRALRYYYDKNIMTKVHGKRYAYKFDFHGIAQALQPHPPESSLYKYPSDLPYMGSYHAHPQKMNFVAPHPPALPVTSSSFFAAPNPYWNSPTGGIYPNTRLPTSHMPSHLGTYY
As to conditions: protein: recombinant; tags: N-terminal GST; dsDNA, one strand shown. The method, boiled down:
as §1

Experiment [5] concerns the target ELF1 (Homo sapiens, UniProt P32519 1-619). As to conditions: protein: recombinant; tags: N-terminal GST; dsDNA, one strand shown. In short, it runs like this:
as §1

For experiment [6], the target named is T5, EHF (Homo sapiens, UniProt Q9NZC4 1-300).
T5 sequence: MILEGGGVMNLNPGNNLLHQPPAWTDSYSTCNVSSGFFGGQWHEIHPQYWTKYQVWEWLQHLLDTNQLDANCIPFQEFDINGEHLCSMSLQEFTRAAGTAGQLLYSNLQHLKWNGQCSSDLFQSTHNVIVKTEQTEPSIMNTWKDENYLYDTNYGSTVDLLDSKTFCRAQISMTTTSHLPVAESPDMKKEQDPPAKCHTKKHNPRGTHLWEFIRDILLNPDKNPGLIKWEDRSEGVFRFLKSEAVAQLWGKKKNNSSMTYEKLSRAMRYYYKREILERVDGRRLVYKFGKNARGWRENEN
As to conditions: protein: recombinant; tags: N-terminal GST; dsDNA, one strand shown. The method, boiled down: as §1

Experiment [7] has as its target SPI1 (Homo sapiens, UniProt P17947 1-270). As to conditions: protein: recombinant; tags: N-terminal GST; dsDNA, one strand shown. In short, it runs like this:
as §1

For experiment [8], the target named is SPIB (Homo sapiens, UniProt Q01892 1-262). As to conditions: protein: recombinant; tags: N-terminal GST; dsDNA, one strand shown. In short, it runs like this: as §1
SPIB, sequence (Q01892 whole entry): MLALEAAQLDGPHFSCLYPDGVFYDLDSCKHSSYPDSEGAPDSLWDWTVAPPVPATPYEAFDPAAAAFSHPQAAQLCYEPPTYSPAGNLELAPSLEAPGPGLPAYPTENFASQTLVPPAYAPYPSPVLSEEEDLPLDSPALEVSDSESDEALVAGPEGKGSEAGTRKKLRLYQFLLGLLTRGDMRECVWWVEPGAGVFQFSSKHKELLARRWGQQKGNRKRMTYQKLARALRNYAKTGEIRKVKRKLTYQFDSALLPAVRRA
The target of experiment [9] is T6, ELK3 (Homo sapiens, UniProt P41970 1-407).
T6 sequence: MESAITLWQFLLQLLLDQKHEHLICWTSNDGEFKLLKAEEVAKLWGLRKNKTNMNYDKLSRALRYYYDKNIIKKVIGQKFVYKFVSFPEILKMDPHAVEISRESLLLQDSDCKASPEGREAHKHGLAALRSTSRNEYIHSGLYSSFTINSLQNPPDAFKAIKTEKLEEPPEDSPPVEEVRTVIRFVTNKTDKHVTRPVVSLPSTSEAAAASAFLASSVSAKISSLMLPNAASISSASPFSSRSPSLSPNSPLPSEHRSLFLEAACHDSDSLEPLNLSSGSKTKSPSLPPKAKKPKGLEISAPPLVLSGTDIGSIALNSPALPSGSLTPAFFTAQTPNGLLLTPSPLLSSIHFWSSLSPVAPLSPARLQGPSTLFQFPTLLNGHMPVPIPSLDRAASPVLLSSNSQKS
As to conditions: protein: recombinant; tags: N-terminal GST; dsDNA, one strand shown. The method, boiled down:
as §1

Experiment [10] deals with T7, FEV (Homo sapiens, UniProt Q99581 1-238).
T7 sequence: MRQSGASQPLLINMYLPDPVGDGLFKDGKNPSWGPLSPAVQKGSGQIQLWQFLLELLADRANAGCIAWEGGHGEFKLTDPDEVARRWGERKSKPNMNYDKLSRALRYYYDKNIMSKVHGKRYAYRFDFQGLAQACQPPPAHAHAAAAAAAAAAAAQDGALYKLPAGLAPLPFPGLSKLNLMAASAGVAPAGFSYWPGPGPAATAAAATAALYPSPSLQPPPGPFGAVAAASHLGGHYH
The conditions noted are these: protein: recombinant; tags: N-terminal GST; dsDNA, one strand shown. In short, it runs like this: as §1

Experiment [11] concerns the target ETV5 (Homo sapiens, UniProt P41161 1-510). The conditions noted are these: protein: recombinant; tags: N-terminal GST; dsDNA, one strand shown. In short, it runs like this: as §1
For experiment [12], the target named is HSF1 (Homo sapiens, UniProt Q00613 1-529). As to conditions: protein: recombinant; tags: N-terminal GST; chain copies: 3; dsDNA, one strand shown. The method, boiled down:
as §1

For experiment [13], the target named is T8, SPIC (Homo sapiens, UniProt Q8N5J4 1-248).
T8 sequence: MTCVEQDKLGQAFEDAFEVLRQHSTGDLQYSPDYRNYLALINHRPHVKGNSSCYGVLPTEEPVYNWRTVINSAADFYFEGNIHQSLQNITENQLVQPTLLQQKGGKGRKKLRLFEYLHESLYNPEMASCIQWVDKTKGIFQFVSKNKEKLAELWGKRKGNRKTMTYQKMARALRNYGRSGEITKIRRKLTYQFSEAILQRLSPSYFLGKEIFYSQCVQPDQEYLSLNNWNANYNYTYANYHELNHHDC
The conditions noted are these: protein: recombinant; tags: N-terminal GST; dsDNA, one strand shown. In short, it runs like this: as §1

Experiment [14] concerns the target ELF4 (Homo sapiens, UniProt Q99607 1-663). The conditions noted are these: protein: recombinant; tags: N-terminal GST; dsDNA, one strand shown. The method, boiled down:
as §1

Experiment [15] addresses T9, ELK4 (Homo sapiens, UniProt P28324-2 1-405).
T9 sequence: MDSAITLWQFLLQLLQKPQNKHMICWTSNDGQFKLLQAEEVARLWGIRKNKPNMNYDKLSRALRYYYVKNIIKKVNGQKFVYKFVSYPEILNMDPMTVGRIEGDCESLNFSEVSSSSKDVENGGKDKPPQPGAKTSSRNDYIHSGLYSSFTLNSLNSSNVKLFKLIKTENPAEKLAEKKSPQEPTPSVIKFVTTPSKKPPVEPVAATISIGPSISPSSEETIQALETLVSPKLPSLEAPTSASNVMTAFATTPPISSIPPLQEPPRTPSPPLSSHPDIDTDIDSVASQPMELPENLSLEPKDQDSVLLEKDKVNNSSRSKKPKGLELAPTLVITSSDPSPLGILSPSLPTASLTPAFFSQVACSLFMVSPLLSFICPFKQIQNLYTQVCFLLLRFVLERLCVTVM
As to conditions: protein: recombinant; tags: N-terminal GST; dsDNA, one strand shown. The method, boiled down:
as §1

Experiment [16] deals with T10, ETV2 (Homo sapiens, UniProt O00321 1-342).
T10 sequence: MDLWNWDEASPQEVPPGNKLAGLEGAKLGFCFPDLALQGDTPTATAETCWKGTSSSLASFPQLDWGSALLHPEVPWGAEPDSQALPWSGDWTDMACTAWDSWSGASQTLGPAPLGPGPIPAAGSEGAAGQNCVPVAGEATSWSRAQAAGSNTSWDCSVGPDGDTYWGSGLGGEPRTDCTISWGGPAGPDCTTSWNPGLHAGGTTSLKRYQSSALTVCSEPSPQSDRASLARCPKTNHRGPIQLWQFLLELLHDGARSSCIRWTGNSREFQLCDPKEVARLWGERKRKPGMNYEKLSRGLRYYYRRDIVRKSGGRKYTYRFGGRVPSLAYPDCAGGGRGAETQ
The conditions noted are these: protein: recombinant; tags: N-terminal GST; dsDNA, one strand shown. In short, it runs like this:
as §1

Experiment [17] concerns the target T11, ELF3 (Homo sapiens, UniProt P78545 1-371).
T11 sequence: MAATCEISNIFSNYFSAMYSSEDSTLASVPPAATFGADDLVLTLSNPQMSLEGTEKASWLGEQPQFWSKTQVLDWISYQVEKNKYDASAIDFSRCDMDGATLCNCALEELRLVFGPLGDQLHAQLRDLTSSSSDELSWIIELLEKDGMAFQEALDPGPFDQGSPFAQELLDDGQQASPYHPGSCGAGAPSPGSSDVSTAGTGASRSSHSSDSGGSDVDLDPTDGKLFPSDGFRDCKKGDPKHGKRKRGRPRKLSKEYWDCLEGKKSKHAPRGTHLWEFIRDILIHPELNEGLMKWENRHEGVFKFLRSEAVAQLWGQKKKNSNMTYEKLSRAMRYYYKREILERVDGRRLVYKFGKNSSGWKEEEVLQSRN
As to conditions: protein: recombinant; tags: N-terminal GST; dsDNA, one strand shown. The method, boiled down:
as §1

The target of experiment [18] is CRX (Homo sapiens, UniProt O43186 1-299). The conditions noted are these: protein: recombinant; tags: N-terminal GST; dsDNA, one strand shown. In short, it runs like this:
as §1

ELF1, sequence (P32519 whole entry): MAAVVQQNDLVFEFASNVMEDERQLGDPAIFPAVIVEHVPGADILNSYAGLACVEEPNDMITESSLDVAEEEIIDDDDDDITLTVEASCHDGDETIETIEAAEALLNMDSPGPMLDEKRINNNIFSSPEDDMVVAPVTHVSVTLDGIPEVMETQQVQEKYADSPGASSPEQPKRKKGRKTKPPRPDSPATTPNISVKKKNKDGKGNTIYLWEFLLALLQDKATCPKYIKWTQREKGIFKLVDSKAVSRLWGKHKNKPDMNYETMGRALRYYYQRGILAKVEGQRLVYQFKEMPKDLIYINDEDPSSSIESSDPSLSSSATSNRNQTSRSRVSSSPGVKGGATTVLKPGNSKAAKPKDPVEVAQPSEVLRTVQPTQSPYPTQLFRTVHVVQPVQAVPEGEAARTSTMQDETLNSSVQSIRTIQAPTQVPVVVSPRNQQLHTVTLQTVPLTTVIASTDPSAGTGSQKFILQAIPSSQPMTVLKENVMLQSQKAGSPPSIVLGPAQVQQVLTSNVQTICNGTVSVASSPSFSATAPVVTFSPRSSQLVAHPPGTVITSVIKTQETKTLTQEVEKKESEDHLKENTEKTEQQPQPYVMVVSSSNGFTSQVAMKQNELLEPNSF
CRX, sequence (O43186 whole entry): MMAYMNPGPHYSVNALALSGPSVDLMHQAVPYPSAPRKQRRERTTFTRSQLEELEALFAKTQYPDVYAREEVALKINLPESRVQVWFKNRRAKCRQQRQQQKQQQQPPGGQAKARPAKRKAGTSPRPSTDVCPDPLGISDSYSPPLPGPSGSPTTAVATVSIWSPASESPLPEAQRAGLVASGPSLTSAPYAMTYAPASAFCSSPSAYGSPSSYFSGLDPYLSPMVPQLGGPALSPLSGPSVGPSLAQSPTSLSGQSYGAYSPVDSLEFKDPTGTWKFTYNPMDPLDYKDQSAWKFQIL
HSF1, sequence (Q00613 whole entry): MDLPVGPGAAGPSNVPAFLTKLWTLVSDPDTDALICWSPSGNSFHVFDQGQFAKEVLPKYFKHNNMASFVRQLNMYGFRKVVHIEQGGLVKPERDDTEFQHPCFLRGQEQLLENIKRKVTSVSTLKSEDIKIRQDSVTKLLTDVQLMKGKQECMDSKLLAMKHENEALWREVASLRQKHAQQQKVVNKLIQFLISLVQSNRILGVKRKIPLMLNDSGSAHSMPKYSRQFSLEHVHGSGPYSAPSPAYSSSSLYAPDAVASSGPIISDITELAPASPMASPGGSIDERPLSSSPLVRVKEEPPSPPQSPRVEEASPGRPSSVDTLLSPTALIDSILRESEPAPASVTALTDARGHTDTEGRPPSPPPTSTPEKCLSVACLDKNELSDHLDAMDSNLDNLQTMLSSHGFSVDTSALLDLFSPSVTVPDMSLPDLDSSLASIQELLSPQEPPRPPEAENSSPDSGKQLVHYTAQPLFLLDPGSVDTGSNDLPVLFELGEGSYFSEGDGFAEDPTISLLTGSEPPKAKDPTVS
ETV5, sequence (P41161 whole entry): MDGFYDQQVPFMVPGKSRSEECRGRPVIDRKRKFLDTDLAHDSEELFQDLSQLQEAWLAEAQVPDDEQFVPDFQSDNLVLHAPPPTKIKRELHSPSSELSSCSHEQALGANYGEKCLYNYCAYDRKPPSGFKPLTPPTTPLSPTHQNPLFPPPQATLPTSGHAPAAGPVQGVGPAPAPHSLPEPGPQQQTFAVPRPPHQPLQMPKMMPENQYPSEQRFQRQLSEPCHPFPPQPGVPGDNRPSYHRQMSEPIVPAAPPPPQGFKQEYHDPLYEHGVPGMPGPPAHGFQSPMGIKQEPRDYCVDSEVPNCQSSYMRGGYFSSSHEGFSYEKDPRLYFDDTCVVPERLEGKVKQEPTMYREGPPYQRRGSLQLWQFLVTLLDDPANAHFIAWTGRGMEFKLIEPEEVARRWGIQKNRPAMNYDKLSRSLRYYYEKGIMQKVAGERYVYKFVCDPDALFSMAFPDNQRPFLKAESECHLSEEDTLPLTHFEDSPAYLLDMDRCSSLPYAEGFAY
ELF4, sequence (Q99607 whole entry): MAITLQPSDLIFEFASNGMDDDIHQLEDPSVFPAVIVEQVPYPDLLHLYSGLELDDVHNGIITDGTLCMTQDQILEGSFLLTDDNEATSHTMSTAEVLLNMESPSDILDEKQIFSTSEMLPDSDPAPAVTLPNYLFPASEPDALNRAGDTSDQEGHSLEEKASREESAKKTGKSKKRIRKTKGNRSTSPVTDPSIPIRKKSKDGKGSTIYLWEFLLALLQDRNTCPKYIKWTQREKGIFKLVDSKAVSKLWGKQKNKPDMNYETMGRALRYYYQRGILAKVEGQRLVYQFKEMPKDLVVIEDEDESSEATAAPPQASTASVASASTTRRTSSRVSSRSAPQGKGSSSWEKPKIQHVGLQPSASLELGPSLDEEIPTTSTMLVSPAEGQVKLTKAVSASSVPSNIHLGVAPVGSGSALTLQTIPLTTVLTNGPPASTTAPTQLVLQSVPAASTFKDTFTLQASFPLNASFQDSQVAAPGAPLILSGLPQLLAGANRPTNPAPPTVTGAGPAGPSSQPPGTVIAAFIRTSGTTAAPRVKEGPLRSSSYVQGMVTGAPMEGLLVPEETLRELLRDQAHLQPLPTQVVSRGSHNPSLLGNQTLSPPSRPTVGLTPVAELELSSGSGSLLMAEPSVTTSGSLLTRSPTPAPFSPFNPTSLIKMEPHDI

Turning to CGATAT, the binding signal is 1.14 fold enrichment (6-mer frequency, TF over GST control) in [1]; 1.03 fold enrichment (6-mer frequency, TF over GST control) in experiment [2]; 1.08 fold enrichment (6-mer frequency, TF over GST control) in [3]; 1.03 fold enrichment (6-mer frequency, TF over GST control) in [4]; 1.12 fold enrichment (6-mer frequency, TF over GST control) in experiment [5]; 1.1 fold enrichment (6-mer frequency, TF over GST control) in [6]. Also, the binding signal in [7] was 1.03 fold enrichment (6-mer frequency, TF over GST control); in experiment [8], 1.02 fold enrichment (6-mer frequency, TF over GST control); in experiment [9], 1.06 fold enrichment (6-mer frequency, TF over GST control); in experiment [10], 1.07 fold enrichment (6-mer frequency, TF over GST control); in [11] it was 1.05 fold enrichment (6-mer frequency, TF over GST control); in [12], 1.06 fold enrichment (6-mer frequency, TF over GST control). Besides, the binding signal in [13] is 1.11 fold enrichment (6-mer frequency, TF over GST control); in experiment [14] it was 1.11 fold enrichment (6-mer frequency, TF over GST control); in [15], 1.19 fold enrichment (6-mer frequency, TF over GST control); in experiment [16], 1.19 fold enrichment (6-mer frequency, TF over GST control); in experiment [17], 1.14 fold enrichment (6-mer frequency, TF over GST control); in experiment [18], 1.03 fold enrichment (6-mer frequency, TF over GST control).
